Most compounds without a hit are left out; they make up all but 3% or so of the library.
Tau fluor cs: counter-screen for tau fibril formation inhibitors; tau K18 P301L Alexa594 fluorescence, heparin fibrillization; Potency, µM (doses to about 57.7 µM), for inactives: top-dose activity change, negative = decrease; 0.93% of 280,000 active; also: nearly all actives have a fitted effect of over 55% in size
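Human tau K18 P301L (15 uM unlabeled, 0.24 uM Alexa 594-labeled) in 100 mM sodium acetate pH 7 with 20 uM heparin, 6 hr at 37 C. ThT 30 uM added, 1 hr ambient; Alexa 594 FP and total fluorescence read at 555/632 nm.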
Tau fibril ThT: inhibitors of human tau fibril formation, thioflavin T binding; P10636; recombinant tau K18 P301L (four-repeat tau fragment), heparin-induced fibrillization, ThT fluorescence; Potency, µM (top dose mostly 57.4 µM), inactives show at the top dose activity, negative = inhibition, hits mostly inhibitors; 2.1% of 270,000 active; also: nearly all actives have a fitted effect of over 55% in size
Target sequence (P10636 561-689 P618L limits assumed): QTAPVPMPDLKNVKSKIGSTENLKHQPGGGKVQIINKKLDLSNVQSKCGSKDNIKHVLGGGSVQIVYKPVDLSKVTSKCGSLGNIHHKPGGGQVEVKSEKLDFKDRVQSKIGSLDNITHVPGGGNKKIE
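Heparin-induced fibrillization of the P301L-mutant K18 repeat-domain fragment of human tau was followed by ThT binding in quantitative high-throughput format.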
Tau fibril FP: tau fibrillization inhibition (FP). P10636. K18 P301L tau heparin fibrillization, Alexa594 FP, 6 h. Potency, µM (top dose mostly 57.7 µM), for inactives: at the highest dose activity, negative = inhibition, actives largely listed as inhibitors. 0.39% of 280,000 active; also: nearly all actives have a fitted effect of over 55% in size
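Quantitative HTS format: compounds meet 15 uM recombinant K18 P301L tau and Alexa 594-tau tracer in 100 mM sodium acetate pH 7; 20 uM heparin triggers fibrillization at 37 C over 6 hr; FP gives the signal.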
TRb-SRC2 inh: disrupts binding of human TR beta to SRC2; P10828; TRbeta-SRC2 peptide binding, fluorescence polarization; receptor liganded with 1 µM T3; Potency, µM (top dose mostly 106 µM), for inactives: at the highest dose activity change, negative = inhibition, hits mostly inhibitors; 0.065% of 280,000 active; AID 1469;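 also: plate controls were bound peptide for no effect and peptide without receptor for full effect; nearly all actives have a fitted effect of over 50% in size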
Target sequence (P10828 whole entry, looked up): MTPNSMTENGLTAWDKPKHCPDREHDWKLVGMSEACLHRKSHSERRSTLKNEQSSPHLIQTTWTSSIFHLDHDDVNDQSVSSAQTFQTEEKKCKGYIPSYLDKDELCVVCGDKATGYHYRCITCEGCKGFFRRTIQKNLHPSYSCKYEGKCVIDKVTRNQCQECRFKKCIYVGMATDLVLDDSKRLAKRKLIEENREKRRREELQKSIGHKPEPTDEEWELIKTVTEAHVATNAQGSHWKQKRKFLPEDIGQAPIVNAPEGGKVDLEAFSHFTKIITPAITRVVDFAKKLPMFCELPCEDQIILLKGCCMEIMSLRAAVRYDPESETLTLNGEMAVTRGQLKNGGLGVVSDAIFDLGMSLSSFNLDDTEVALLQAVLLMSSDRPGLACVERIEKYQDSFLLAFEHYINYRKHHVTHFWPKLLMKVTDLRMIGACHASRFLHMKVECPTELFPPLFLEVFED
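Compounds were added to 0.6 uM TRb ligand-binding domain and 20 nM Texas Red-labeled SRC2 peptide in Tris buffer containing 1 uM T3, incubated 5 hr at ambient temperature, then read by fluorescence polarization.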
TexasRed fluor: counter-screen for TRb-SRC2 inhibitors: fluorescence interference; TRb/SRC2 Texas Red total fluorescence interference; AID 1479; 0.29% of 280,000 active; Potency, µM (doses to about 106 µM), for the others: top-dose fluorescence change, negative = quenching; active = well fitted curve in either direction with a large enough effect; inconclusive = small, poorly fitted or top-dose-only effect
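Human TRβ ligand-binding domain (0.6 uM) and Texas Red SRC2 peptide (20 nM) in Tris buffer with 1 uM T3 and 5% DMSO were incubated with pinned compound for 5 hr at ambient temperature. Total fluorescence was computed as S + 2P (555/632 nm).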
* = called active by the depositor; ? = inconclusive; . = no result shown; ! = not confirmed by another sample; [ ] = dose if it differs, or a comment. Unless noted, calls follow the shape of the dose curve; as a rule, active = well fitted curve in the direction sought with a large enough effect; inconclusive = small, poorly fitted or top-dose-only effect, or another doubt; inactive = no such curve, though single readings can be large; an effect the other way counts as inactive or inconclusive. Unless noted, % is scaled to controls: 0 for no effect and ±100 for the full control effect; potency is read from the fitted curve at half-maximal effect.

SMILES | Tau fluor cs | Tau fibril ThT | Tau fibril FP | TRb-SRC2 inh | TexasRed fluor
CCN(CC)S(=O)(=O)c1cccc(N=NC2=C(O)CCCC2=O)c1 | -9.6% | -9.9% | -3.0% | 39.8µM* | ?
COc1ccc(-c2nc(-c3cccs3)c(-c3cccs3)[nH]2)cc1O | 12.6µM*[quencher] | 12.6µM* | -1.6% | 1.2% | -11.6%
O=C(O)c1cc(-c2ccco2)nc2ccc(Br)cc12 | ? | 15.8µM*! | ? | 3.0% | -23.4%
Cn1c(=O)c2c(SCC(=O)N3CCc4ccccc43)nc(-c3cccc(F)c3)nc2n(C)c1=O | -1.7% | 1.7% | -5.4% | -4.3% | -0.3%
COc1cccc(CNCCO)c1OCc1ccc(Cl)cc1 | -2.5% | -2.8% | 0.2% | 2.2% | -0.3%
N#C/C(=C/c1ccc(N2CCOCC2)o1)c1nc2ccccc2[nH]1 | ? | 7.94µM* | -5.4% | -14.2% | ?
COc1ccc(-c2nnc(SCC(=O)Nc3c(C)cccc3C)nc2-c2ccc(OC)cc2)cc1 | -10.2% | -0.9% | -7.8% | 2.1% | -1.7%
NC(=O)c1ccsc1N | -24.9% | 20µM* | 31.6µM* | -4.0%[53 µM] | -0.4%[53 µM]
CCN(CC)C(=O)c1sc(NC(=O)C(C)Sc2nc(-c3ccccc3)cc(C(F)(F)F)n2)c(C(=O)OC)c1C (configuration not stated) | -26.2% | 25.1µM* | ? | -3.9%[11.2 µM] | 2.0%[11.2 µM]
Cc1ccc(CNC(=O)c2ccc3c(c2)c(C)c(C)n3Cc2ccc(Cl)cc2)o1 | -16.1% | -7.0% | 0.7% | -4.5% | 0.7%
CC1=NN(Cc2ccccc2)C(=O)/C1=C\c1ccc(N(C)C)cc1 | -22.9% | 20µM* | -1.4% | 1.4% | -10.8%
Clc1ccc(-c2csc(NNC3=NCCCCC3)n2)cc1 | ? | 31.6µM* | ? | -8.6% | -2.0%
CS/C(=N\O)C(=O)N(C)C | . | . | . | 1.8%[201 µM] | -0.2%[201 µM]
COc1ccc2[nH]c(=O)c(CNc3ccccc3C)cc2c1 | -17.9% | ? | -12.9% | 2.5% | -1.3%
CCc1nc2ccc(C(=O)NCCc3ccc(OC)c(OC)c3)cc2nc1CC | -16.0% | ? | -6.9% | -3.6% | -0.8%
CC(O)CNc1nc2sc3c(c2c(=O)n1Cc1ccco1)CCCCC3 (configuration not stated) | ? | ? | ? | -2.6% | -8.2%
COc1cccc(/C=N/n2c(-c3ccco3)nc3ccccc3c2=O)c1 | -19.2% | ? | -1.4% | -14.4% | 1.9%
Cc1ccc(NCC(=O)N/N=C/c2cc3ccccc3nc2Cl)cc1 | ? | 17.8µM* | 1.8% | ? | -4.4%
CCN1C(=O)[C@H]2[C@H]3[C@H](O)[C@H](O)C/C(=N/OC[C@@H](C)[C@H](OCc4ccccc4)C(C)C)[C@@H]3CC[C@@H]2C1=O | -3.4%[11.6 µM] | -2.5%[11.5 µM] | 4.1%[11.6 µM] | 0.9%[11.2 µM] | -6.2%[11.2 µM]
COc1cc(CNc2ccc3[nH]c(=O)[nH]c3c2)ccc1OCC(=O)NC(C)(C)C | ? | 14.1µM* | ? | -7.1% | -3.6%
c1ccc2c(c1)CCN(C1=Nc3cccc4cccc1c34)C2 | -13.8% | 15.8µM* | -14.0% | 5.6% | 2.2%
O=C(Nc1ccc(-c2nc3ccccc3[nH]2)cc1)c1ccc2c(c1)OCO2 | -24.2% | ? | 5.8% | 8.3% | -1.9%
CN(C)C(=S)Nc1ccc2c(c1)OCO2 | -10.6% | ? | -13.4% | -4.5% | 0.8%
Oc1c(CN2CCc3ccccc3C2)cc(Cl)c2cccnc12 | -29.0% | ? | -3.1% | -12.5% | 2.2%
CCC(C)Nc1nc(-c2ccc3c(c2)NC(=O)CO3)cs1 (configuration not stated) | ? | ? | -4.3% | 7.8% | 0.0%
SMILES | Tau fluor cs | Tau fibril ThT | Tau fibril FP | TRb-SRC2 inh | TexasRed fluor
N#CC1=C(SCC(=O)c2ccccc2)NC2=C(C(=O)CCC2)C1c1ccco1 (configuration not stated) | -26.8% | 12.6µM* | 31.6µM* | 7.8% | 2.6%
COc1ccc(NC(=O)c2c(NCc3ccc(C)o3)sc3c2CCC(C)C3)c(OC)c1 (configuration not stated) | ? | ? | -8.6% | -1.5% | -6.2%
CCOc1cccc(=O)c2c(C)n(-c3ccc(C(=O)O)cc3)c(C)c12 | -10.5% | ? | -9.1% | -0.9% | -2.1%
Cc1cccc2c1c1ccc3c(c1n2C)C(=O)C=CC3=O | 3.98µM*[quencher] | 3.55µM* | 8.91µM* | 2.4% | -1.0%
COc1ccc(C(=O)Nc2ccc(N3CCN(C(=O)c4ccccc4)CC3)cc2)cc1[N+](=O)[O-] | ? | 15.8µM* | 10.4% | -5.2% | 3.7%
CCCOc1ccc(C(=O)CCN2CCCCC2)cc1 | 5.8% | ? | -0.2% | 39.8µM* | 1.6%
COc1ccc(-c2[nH]ncc2N=Nc2ccccc2)cc1 | ? | 15.8µM* | ? | -2.6% | -5.8%
Fc1ccc2[nH]c(-c3cccs3)cc2c1 | 11.2µM*[quencher] | ? | ? | -0.3% | -1.1%
O=C1NC(=Nc2ccc3ccccc3c2)S/C1=C/c1ccco1 | ? | 14.1µM* | ? | 11.2% | -14.2%
COc1ccc(/C=N/NC(=O)c2cccc([N+](=O)[O-])c2)cc1OS(=O)(=O)c1ccccc1 | 14.1µM*[quencher] | -13.1% | -3.5% | -2.0% | -0.5%
Oc1ccc(NCc2ccccc2OCc2ccccc2F)cc1 | 7.94µM*[quencher] | 15.8µM* | 22.4µM*! | 35.5µM*! | 9.3%[11.2 µM]
COc1ccc(C(=O)/C=C/c2cccs2)c(OC(=O)c2cccc([N+](=O)[O-])c2)c1 | ? | 3.98µM* | 9.4% | -7.4% | -1.9%
Cc1ccccc1-c1cc2nccc(-c3cc(Cl)ccc3O)n2n1 | 4.2% | 8.6% | 2.1% | 3.6% | -2.4%
O=C1C(Nc2ccc(O)cc2)=C/C(=N/S(=O)(=O)c2cccs2)c2ccccc21 | 12.6µM*[quencher] | 12.6µM* | ? | ? | -2.4%
Cc1ccc(OCc2ccc(-c3nc(C#N)c(NCc4cccnc4)o3)o2)cc1 | ? | ? | ? | -2.0% | -4.4%
Cc1ccc(-c2nc3sc(CCNC(=O)c4ccc(Br)o4)c(C)n3n2)cc1 | -17.3% | ? | -5.6% | -6.9% | -0.8%
Cc1cccc(C)c1OCC(=O)Nc1ccccc1C(F)(F)F | -2.8% | -4.4% | 1.3% | -2.0% | 0.9%
Cc1ccc(/C=c2\s/c(=C(/C#N)C(=O)N3CCCC3)n(Cc3ccco3)c2=O)s1 | ? | 15.8µM* | -12.2% | 0.8% | -11.8%
